The subject of one assay is IYD (gene 389434). The assay is described as follows: CCTE_GLTED_hIYD: CCTE's human Iodotyrosine Deiodinase (xIYD) Inhibition Assay, Great Lakes Toxicology and Ecology Division (GLTED) Lab (AID 2284317; active means hit-call score of the fitted dose curve at least 0.9, where 1 is the maximum;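 further: cell-free human IYD enzyme made in baculovirus insect cells; iodide freed from monoiodotyrosine measured by cerium arsenite color change at 420 nm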). The method, boiled down: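 Cell-free; baculovirus/insect-cell hIYD + MIT substrate + chemical, 3 h. Dowex column cleanup, then Ce4+/As3+ Sandell-Kolthoff read at A420 nm. Triplicate plates; normalized to 3-nitro-L-tyrosine (positive) and DMSO/NaOH (solvent).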

A short description of assay [1]: CCTE_Deisenroth_5AR_NBTE_donor: CCTE's 5alpha-reductase NanoBRET Target Engagement Assay […], Deisenroth Lab (AID 2284319). The conditions noted are these: actives raise or lower the signal. A digest of the protocol:
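HEK293T cells were reverse transfected with an SRD5A2-NanoLuc vector for 20 h, exposed to test chemical (8 points, 10 nM - 29.9 uM) for 3 h, then testosterone tracer for 2 h more. Donor luminescence (460 nm) was read; bidirectional fit versus DMSO.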

A short description of assay [2]: CCTE_Deisenroth_5AR_NBTE_acceptor: CCTE's 5alpha-reductase NanoBRET Target Engagement Assay - Autofluorescence Screen, Deisenroth Lab (AID 2284321). The conditions noted are these: actives raise or lower the signal. The method, boiled down: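 Acceptor-channel fluorescence flags artifacts, with excitation fixed at 460 nm. Nominal 100 uM chemical samples were read in triplicate runs, and signal changes were fitted in both directions relative to DMSO.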
In general terms: Bioluminescence resonance energy transfer reports proximity on the nanometre scale.

In another assay the test system is SRD5A2 (gene 6716). The assay is described as follows: CCTE_Deisenroth_5AR_NBTE_ratio: CCTE's 5alpha-reductase NanoBRET Target Engagement Assay - Ratio, Deisenroth Lab (AID 2284322). The conditions noted are these: actives raise or lower the signal. The method, boiled down: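 SRD5A2-NanoLuc HEK293T; cmpd 10 nM-29.9 uM, 3 h preinc + testosterone tracer 2 h; NanoBRET ratio 650/460; bidirectional fit vs DMSO.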

Assay [3] relates to Brachyury (BRA) Protein Expression, Deisenroth Lab, TBXT (gene 6862). The assay is described as follows: CCTE_Deisenroth_DEVTOX-GLR_legacy_Bra: (Legacy) CCTE's DevTox GLR-Endo Assay Evaluation of Brachyury (BRA) Protein Expression, Deisenroth Lab (AID 2284329). The method, boiled down:
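High-content imaging of fixed RUES2-GLR cells after a 48-hour differentiation with two compound exposures yields percent cells whose Bra signal exceeds pluripotent control median by 5x BMAD; values are baseline-corrected to DMSO.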

Assay [4] can be described thus: CCTE_Deisenroth_DEVTOX-GLR_legacy_CellCount: (Legacy) Viability Assessment in CCTE's DevTox GLR-Endo Assay, Deisenroth Lab (AID 2284331). The conditions noted are these: actives raise or lower the signal. A digest of the protocol:
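RUES2-GLR human pluripotent cells were seeded 24 h, then differentiated 48 h with two compound doses at 24 h intervals (10-point, 1 nM - 200 uM). Fixed nuclei were imaged and counted; bidirectional fitting versus 0.2% DMSO.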

Assay [5] is described as follows: TAMU_PeakParms_SingleDonor1434_Asystole: Texas A&M University (TAMU) 1.5-hr Human Induced Pluripotent Stem Cell (iPSC)-derived Cardiomyocytes Calcium (Ca+2) Flux Assay for Cardiotoxicity: Asystole (quiescence of beating) (AID 2284328; active means hit-call score of the fitted dose curve at least 0.9, where 1 is the maximum). A digest of the protocol: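 Human iPSC-derived cardiomyocytes (donor 1434) were exposed to 0.2, 1, 10 and 100 uM compound in 0.5% DMSO for 90 min at 37C. Ca2+-dye fluorescence gave average peak frequency; POD is EC95, a 95% beat-rate drop versus DMSO.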

A short description of assay [6]: VALA_TUBHUV_Antagonist_CellCount: Viability Assessment in the VALA Sciences human Umbilical Vein Endothelial Tubule Formation (TUBHUV) Antagonism Assay (AID 2284310; active means hit-call score of the fitted dose curve at least 0.9, where 1 is the maximum). A digest of the protocol: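 Read-out is imaged cell count after nuclear and CD31 staining, fitted against 0.1% DMSO vehicle. Compounds were added for 3 days, in 10 ng/ml VEGF assay medium, to HUVEC–HDF co-cultures pre-grown 3 days.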

Assay [7] can be described thus: VALA_TUBIPS_Agonist_TubuleLength: VALA Sciences human iPS-derived Endothelial Tubule Formation (TUBIPS) Agonism Assay (AID 2284311; active means hit-call score of the fitted dose curve at least 0.9, where 1 is the maximum). A digest of the protocol: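 Agonist-mode readout is the gain in imaged tubule length versus DMSO baseline. It was measured by fluorescence high-content imaging 72 h after dosing human iPSC-derived endothelial cells.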
Assay [8] is described as follows: VALA_TUBIPS_Antagonist_TubuleLength: VALA Sciences human iPS-derived Endothelial Tubule Formation (TUBIPS) Antagonist Assay (AID 2284313; active means hit-call score of the fitted dose curve at least 0.9, where 1 is the maximum). The method, boiled down:
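Tubule length was quantified by high-content imaging of CD31- and nuclear-stained cells, with 0.1% DMSO as neutral and 100 uM suramin as inhibition control. Compounds were applied for 3 days, in 10 ng/ml VEGF, to cultures pre-grown 3 days.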

Assay [9] in a line: VALA_MIGHUV2_CellCount: Viability Assessment in the VALA Sciences human Umbilical Vein Endothelial Cell Migration (MIGHUV) Assay, Area of Scratch Wound after Recovery (AID 2284314; active means hit-call score of the fitted dose curve at least 0.9, where 1 is the maximum). A digest of the protocol:
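Viability read-out: Hoechst-stained nuclei counted by fluorescence imaging after a 24 h recovery period in fixed, scratched HUVEC plates. Compound was dosed within 30 min of scratching at six concentrations (triplicate); DMSO at 0.1 % served as baseline.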

Assay [10] can be described thus: VALA_MIGHUV2_Bcatenin: VALA Sciences human Umbilical Vein Endothelial Cell Migration (MIGHUV) Assay, Nuclear Translocation of beta-Catenin after Recovery (AID 2284315; active means hit-call score of the fitted dose curve at least 0.9, where 1 is the maximum). A digest of the protocol:
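Nuclear beta-catenin imaged by immunofluorescence with Hoechst counterstain in fixed HUVEC, 24 h after scratch wounding and chemical addition. Six-point concentration-response in triplicate; activity scored as signal increase over 0.1% DMSO vehicle.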

Assay [11] is described as follows: VALA_MIGHUV2_WoundArea: VALA Sciences human Umbilical Vein Endothelial Cell Migration (MIGHUV) Assay, Area of Scratch Wound after Recovery (AID 2284316; active means hit-call score of the fitted dose curve at least 0.9, where 1 is the maximum). The method, boiled down:
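Wound-area endpoint read by fluorescence imaging of Hoechst-stained nuclei after a 24 h recovery period following scratch of HUVEC monolayers (9000 cells/well). Chemicals dosed within 30 min post-scratch, triplicate 6-point series, 0.1% DMSO vehicle; Cytochalasin D positive control.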

The nature of assay [12]: VALA_TUBHUV_Antagonist_TubuleLength: VALA Sciences human Umbilical Vein Endothelial Tubule Formation (TUBHUV) Antagonism Assay (AID 2284325; active means hit-call score of the fitted dose curve at least 0.9, where 1 is the maximum). A digest of the protocol: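 Tubule length was imaged via CD31 immunofluorescence after a further 3-day compound exposure in 10 ng/ml VEGF, following 3-day pre-culture of HUVEC with HDF at 1:3. Vehicle 0.1% DMSO; suramin (100 uM) inhibition control.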

Assay [13] can be described thus: VALA_MIGHUV1_ScratchOnly_CellCount: Viability Assessment in the VALA Sciences human Umbilical Vein Endothelial Cell Migration (MIGHUV) Assay, Scratch Wound Inhibited Recovery (AID 2284327; active means hit-call score of the fitted dose curve at least 0.9, where 1 is the maximum). The method, boiled down:
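Hoechst-stained nuclei in the scratch wound were counted by high-content imaging after a 24 h recovery period. Scratched HUVEC monolayers received 6-point concentration series, triplicate, in 0.1% DMSO, fit against DMSO.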

Assay [14] in a line: CCTE_Mundy_HCI_iCellGluta_NOG_NeuriteLength: CCTE's Neurite Outgrowth Assay in iCellGluta cells for Neurite Length, Mundy Lab (AID 2284318; active means hit-call score of the fitted dose curve at least 0.9, where 1 is the maximum). The method, boiled down:
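Automated high-content imaging of betaIII-tubulin (Alexa Fluor-488) and Hoechst-stained cells gave neurite length, normalized to the DMSO baseline.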

Assay [15] can be described thus: IUF_NPC2-5_cytotoxicity_120hr: Cytotoxicity Assessment at 120 hours in the Leibniz Research Institute for Environmental Medicine (IUF) Neural Progenitor Cell Migration and Differentiation Assay (NPC2-5) (AID 2284307; active means hit-call score of the fitted dose curve at least 0.9, where 1 is the maximum). The method, boiled down: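 Membrane-integrity loss measured as LDH activity in medium supernatant via resazurin-to-resorufin fluorescence after 120 h exposure. hNPC spheres from GW 16-19 fetal cortex differentiated on poly-D-lysine/laminin, 37C, medium half-refreshed day 3; seven concentrations, DMSO max 0.1%.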

The nature of assay [16]: IUF_NPC2-5_cell_number_120hr: Cell Number Assessment at 120 hours in the Leibniz Research Institute for Environmental Medicine (IUF) Neural Progenitor Cell Migration and Differentiation Assay (NPC2-5) (AID 2284308).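 Further: count of Hoechst-stained nuclei in migration zone around plated human neural progenitor spheres.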 A digest of the protocol: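 Counting of all Hoechst-stained nuclei in the migration area at 120 h, versus DMSO control. Primary hNPC spheres differentiated on poly-D-lysine/laminin in N2 medium at 37C, dosed from day 0 (7 concentrations, DMSO ≤0.1%), half-refed day 3.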

The nature of assay [17]: IUF_NPC2-5_viability_120hr: Viability Assessment at 120 hours in the Leibniz Research Institute for Environmental Medicine (IUF) Neural Progenitor Cell Migration and Differentiation Assay (NPC2-5) (AID 2284312). The method, boiled down: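 Human fetal (GW 16-19) neural progenitor spheres of 0.3 mm were plated on poly-D-lysine/laminin in N2 differentiation medium and exposed from day 0 for 120 h, with half-medium refresh at day 3. Viability was read as alamar blue resazurin-to-resorufin fluorescence against DMSO.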

Assay [18] is described as follows: IUF_NPC1_cytotoxicity_72hr: Cytotoxicity Assessment at 72 hours in the Leibniz Research Institute for Environmental Medicine (IUF) Neural Progenitor Cell Proliferation Assay (NPC1) (AID 2284332; active means hit-call score of the fitted dose curve at least 0.9, where 1 is the maximum;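 further: rising LDH signal means more cytotoxicity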). The method, boiled down:
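LDH in supernatant, resazurin→resorufin fluorescence (RFU), 72 h exposure, no re-dosing. Cells: primary hNPC spheres, one per well, EGF+FGF medium, 37C/5% CO2, pH 7.2-7.6. Fit: positive direction vs baseline and dynamic range.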

SMILES strings stand for the structures. Values joined by “and” are separate entries in the source; they are usually repeats but may differ in a detail not shown here. Equal values may be shown once. Results filed as inconclusive are left out. Active and inactive are the calls of the source. How the source made its calls, unless noted: active means hit-call score of the fitted dose curve at least 0.9, where 1 is the maximum; inactive means score below 0.9.

Take `CN(C)c1ccc(N=NS(=O)(=O)O)cc1`: the AC50 (in general, the concentration giving half of the maximal activity seen) in the assay with IYD (gene 389434) was 47.9 µM (active); in the assay with SRD5A2 (gene 6716), 64.2 µM (active). Also, the call in [1] and in [2] was inactive.

`CC[C@H](C)C(=O)O[C@H]1C[C@@H](C)C=C2C=C[C@H](C)[C@H](CC[C@@H]3C[C@@H](O)CC(=O)O3)[C@H]21`: the values for the AC50 in assay [3] and in assay [4] were 37.6 µM (active) and 2.83 µM (active), respectively.

Turning to `O=C(OC[C@H]1O[C@@H](OC(=O)c2cc(O)c(O)c(OC(=O)c3cc(O)c(O)c(O)c3)c2)[C@H](OC(=O)c2cc(O)c(O)c(OC(=O)c3cc(O)c(O)c(O)c3)c2)[C@@H](OC(=O)c2cc(O)c(O)c(OC(=O)c3cc(O)c(O)c(O)c3)c2)[C@@H]1OC(=O)c1cc(O)c(O)c(OC(=O)c2cc(O)c(O)c(O)c2)c1)c1cc(O)c(O)c(OC(=O)c2cc(O)c(O)c(O)c2)c1`, the AC50 in the assay with IYD (gene 389434) is 13.3 µM (active). The result (in assay [1]; in [2]; with SRD5A2 (gene 6716)) was inactive.

For `O=C1CCC(N2C(=O)c3ccccc3C2=O)C(=O)N1` (stereo not drawn), the result in assay [5], in assay [3] and in assay [4] was inactive.

Take `CC(C)c1cccc(C(C)C)c1N1C(=O)c2ccc(O)cc2C1=O`: the outcome in assay [6] and in assay [7] was inactive. The AC50 in [8] was 10.3 µM (active) and 72.7 µM (active); in assay [9], 85.8 µM (active); in assay [10] it was 17.4 µM (active) and 53.1 µM (active); in assay [11], 17.8 µM (active) and 74 µM (active); in assay [12], 10.7 µM (active) and 50 µM (active); in assay [13] it was 11.7 µM (active).

Consider `C[C@](N)(Cc1ccc(O)c(O)c1)C(=O)O`, for which the call in assay [3] and in assay [4] was inactive.

In the case of `CC[C@H]1OC(=O)[C@H](C)[C@@H](O[C@H]2C[C@@](C)(OC)[C@@H](O)[C@H](C)O2)[C@H](C)[C@@H](O[C@@H]2O[C@H](C)C[C@H](N(C)C)[C@H]2O)[C@](C)(O)C[C@@H](C)C(=O)[C@H](C)[C@@H](O)[C@]1(C)O`, the molecule was classed as inactive (in assay [14]; in [1]; in assay [2]; in the assay with SRD5A2 (gene 6716)).

With `CCC(C)(C)C(=O)O[C@H]1C[C@@H](C)C=C2C=C[C@H](C)[C@H](CC[C@@H]3C[C@@H](O)CC(=O)O3)[C@H]21`, the molecule was classed as inactive (in assay [1]; in [2]; in the assay with SRD5A2 (gene 6716)).

Regarding `O=P(OC(CCl)CCl)(OC(CCl)CCl)OC(CCl)CCl`, the call in assay [15], in assay [16], in assay [17], in assay [8], in [14] and in [18] was inactive.

Regarding `O=C(O)c1cc(N=Nc2ccc(S(=O)(=O)Nc3ccccn3)cc2)ccc1O`, the result in [1], in assay [2], in [3] and in assay [4] was inactive. Further, the AC50 in the assay with SRD5A2 (gene 6716) is 58.5 µM (active).

With `Nc1nc2ncc(CNc3ccc(C(=O)N[C@@H](CCC(=O)O)C(=O)O)cc3)nc2c(=O)[nH]1`, in assay [4], the molecule was called inactive.

Turning to `CCCCCCc1ccc(O)cc1O`, in [5], the result was inactive.

In the case of `CCOC(=O)c1ccc(C2CCC(NC[C@H](O)COc3ccc(O)c(NS(C)(=O)=O)c3)CC2)cc1` (stereo partly drawn), the figures for the AC50 (in assay [1]; in assay [2]; with SRD5A2 (gene 6716)) were 62.7 µM (active), 50 µM (active) and 79.2 µM (active), respectively.

As for `CCOc1cccc(-n2cc(C(=O)N3CCN(c4cc(C(=O)O)c5ccccc5c4)CC3)nc2-c2ccc(C)cc2)c1`, in the assay with IYD (gene 389434), the AC50 is 116 µM (active).

With `Cn1c(=O)c2c(ncn2C)n(C)c1=O`, in [4], the molecule was called inactive.

Regarding `NC(=O)NO`, the outcome in assay [5] and in assay [3] was inactive. For the same molecule, in assay [4], the AC50 was 64.7 µM (active).

Consider `Nc1ccc(Nc2ccccc2)cc1`, for which the concentration at half-maximal activity (AC50) in [1] is 28.3 µM (active); in assay [2], 31.5 µM (active).

The values above are taken from PubChem BioAssay (EPA / NIEHS).
